In PubChem BioAssay AID1745848 (National Center for Advancing Translational Sciences (NCATS), 2022) one finds Potency data, which are given here for 46 compounds.

Hit rate of the full screen: of about 2,100 compounds, about 940 (45%) were called active. Another 48% or so got no clear call; they are omitted. Calls follow the shape of the dose curve; as a rule, active = well fitted inhibition curve with a large enough effect; inconclusive = small, poorly fitted or top-dose-only effect; inactive = no such curve, though single readings can be large or run the other way. So high a share suggests a set chosen from earlier hits. This is one part of the list.
Potency is read from the fitted curve at half-maximal effect.

The experiment is described as follows: Confirmatory qHTS for Inhibitors of ATXN expression. Also: nearly all actives have a fitted effect of over 65% in size. Conditions: ATXN2-luciferase reporter cells, luminescence, 24 h; series mostly up to 11.5 µM. The text has this: PI: Daniel Scoles Ph.D. University of Utah School of Medicine, Salt Lake City, Utah MLPCN Grant: NS073009 Spinocerebellar ataxia type 2 (SCA2) is a multisystem neurodegenerative disease caused by a dominantly acting mutation leading to expansion of a polyQ domain in the ataxin-2 protein (ATXN2). SCA2 patients develop progressive ataxia and later lose function in other neuronal systems. Prominent parkinsonian signs develop in some patients. Like many neurodegenerative disorders, no symptomatic or disease-modifying treatments are known. The primary objective of the proposed research is to identify compounds inhibiting ATXN2 expression and to test them for efficacy in SCA2 mouse models. We have developed a cell-based assay paired with an in vivo mouse model using identical luciferase expression constructs. This approach takes advantage of an ATXN2-luciferase transgene, with the luciferase gene flanked by the upstream and downstream portions of the ATXN2 gene. Here we describe a 5-7 dose quantitative high thoroughput screen (qHTS) for compounds lowering ATXN2 expression. We screened the NIH Molecular Libraries Small Molecule Repository (MLSMR) and NCGC's mechanistically annotated (MIPE) and drug repurposing (NPC) collections of compounds for lowering expression of an ATXN2-luciferase reporter in HEK-293 cells. The assay is a multiplexed cell viability assay to ensure target reduction in the absence of cytotoxicity. Secondary qHTS assays included a CMV-luciferase reporter expressed in HEK-293 cells as well as a biochemical assay using recombinant luciferase to detect inhibitors of the reporter enzyme. Compounds that inhibit ATXN2 expression but is not cytotoxic were selected for confirmatory and secondary screens.
PROTOCOL TABLE (as described by Inglese J, Shamu CE and Guy RK. 2007) SEQUENCE No. (e.g., 1, 2, 3, etc.); PARAMETER (e.g., Cells, Incubation, Reagent, etc.); VALUE; DESCRIPTION. 1; Cells; 4 uL; white, solid bottom, 1536-well Greiner assay plate. 2; Incubation; 2 hr; 37 degree C in 5% humidified CO2. 3; Compounds; 23 nL; Kalypsis pintool (Wako USA) equipped with a 1536-well pin head. 4; Incubation; 24 hr; 37 degree C in 5% humidified CO2. 5; Reagent; 1 uL; Gly-Phe-7-Amino-4-trifluoromethylcoumarin. 6; Incubation; 30 min; 37 degree C in 5% humidified CO2. 7; Detection; Fluorescence; ViewLux plate reader (PerkinElmer). 8; Reagent; 3 uL; SteadyGlo luciferase solution (Promega). 9; Incubation; 5 min; room temperature. 10; Detection; Luminescence; ViewLux plate reader (PerkinElmer). NOTES (numbers refer to Sequence numbers above) 1. […] expressing ATXN2-luciferase reporter were suspended in phenol-red free DMEM and dispensed in assay plates using a Multidrop Combi dispenser (Thermo Fisher Scientific). Wells containing medium only were plated on each plate, and values were used to normalize (100% inhibition) in the luciferase and CellTiter-Fluor assays. 2. Assay plates were incubated. Evaporation was prevented by covering assay plates with metal lids containing holes to allow gas diffusion. 3. Compounds were added in a dose response manner with the final concentrations of 57, 11.4, 2.28, 0.46, 0.091, 0.018, 0.0037 uM. Vehicle-only plates, with DMSO being pin-transferred to columns 5-48, were inserted uniformly at the beginning and the end of each library to monitor and record any shifts in assay performance. 5. 125 uM Gly-Phe-7-Amino-4-trifluoromethylcoumarin (MP Biomedicals) working concentration was used at a final concentration of 25 uM. 7. To assess cell viability; the assay plates were read using the ViewLux high-throughput CCD imager (PerkinElmer), wherein single end-point fluorescence measurement was acquired (excitation 405/10; emission 540/25 nm). 8. Detection reagent SteadyGlo Luciferase (Promega) was added to the assay plate. 10. Luminescence is then measured on the ViewLux imager equipped with a clear emission filter using a 2 sec exposure. […]
Regarding `CCOc1ccc(/C=C/[N+](=O)[O-])c2ccccc12`, the Potency was 15.8 µM (active).

As to `CSc1nc(C)cc(OCC(=O)N/N=C/c2ccccc2O)n1`, the Potency was 2 µM (active).

As for `CN(C)CCC(c1ccc(Br)cc1)c1ccccn1` (stereo unspecified), the Potency result is “inactive”.

Take `O=C(NNC(=O)C(c1ccccc1)c1ccccc1)c1ccccn1`: the Potency was 3.16 µM (active).

For the compound `Cc1cc(NC(=O)/C=C/C(=O)N(c2ccccc2C)C(C(=O)NC2CCCC2)c2ccc(F)cc2)no1` (stereo unspecified), the Potency is 3.55 µM (active).

On to `CN(C)C(=O)c1cccc(-c2cnc3c(NC=O)cc(-c4ccccc4N(C)C)cn23)c1`, for which the Potency result was “inactive”.

For `CSc1nc(-c2ccc(Cl)cc2)nc(N)c1C#N`, the Potency was 2.82 µM (active).

In the case of `O=[N+]([O-])c1ccc(/C=N/N=C/c2ccc([N+](=O)[O-])o2)o1`, the Potency was 6.31 µM (active).

Take `CC1(C(=O)NCc2ccco2)CCN1C(=O)C1(c2ccccc2)CC1` (stereo unspecified): the Potency entry is “inactive”.

Turning to `CCc1ccc(NC(=O)COc2ccc(/C=C(/C#N)c3nc4ccccc4[nH]3)cc2OC)cc1`, the Potency was 3.55 µM (active).

`CCn1c(C)cc(C(=O)CN2C(=O)c3ccccc3S2(=O)=O)c1C`: the Potency was 1.26 µM (active).

For the compound `CC1(C)Cc2ccccc2C(NNC(=O)c2ccccn2)=N1`, the Potency is 15.8 µM (active).

Turning to `C/C(=N\NC(=O)c1cc(-c2cccnc2)nc2ccccc12)c1ccc(O)cc1O`, the Potency was 2.51 µM (active).

`CCCCOc1ccc(C(=O)NNC(=O)c2cnccn2)cc1OC`: the Potency is 17.8 µM (active).

For `Cc1cc(C)cc(C(=O)NC(=S)Nc2ccc(-c3cc4ccccc4oc3=O)cc2)c1`, the Potency is 4.47 µM (active).

For the compound `FC(F)(F)c1cc(-c2ccccn2)nc2cc(-c3ccccc3)nn12`, the Potency entry was “inactive”.

Consider `NS(=O)(=O)c1ccc(N2N=C(c3ccccc3)CC2c2ccc(F)cc2)cc1` (stereo unspecified), for which the Potency entry is “inactive”.

As for `O=C(O)COc1ccc2oc3ccccc3c2c1`, the Potency entry is “inactive”.

Regarding `COc1cccc(/C=N/n2c(N)c(S(=O)(=O)c3cccs3)c3nc4ccccc4nc32)c1OC`, the Potency is 14.1 µM (active).

On to `CN1C/C(=C/c2cccnc2)C(=O)/C(=C/c2cccnc2)C1`, for which the Potency result was “inactive”.

For `O=c1nc(N/N=C/c2ccccn2)cn[nH]1`, the Potency was 28.2 µM (active).

For the compound `CCC(c1nnnn1C1CCCC1)N(Cc1cccs1)Cc1cc2cc(C)ccc2[nH]c1=O` (stereo unspecified), the Potency is 28.2 µM (active).

Turning to `COc1ccc(OCc2cccc(C(=O)Nn3cc([N+](=O)[O-])cn3)c2)cc1`, the Potency is 0.398 µM (active).

On to `O=[N+]([O-])c1c(Nc2ccccn2)cc(Cl)c2nonc12`, for which the Potency was 7.94 µM (active).

In the case of `Cc1cc(C(=O)N/N=C/c2cc(Br)ccc2OC(=O)c2ccccc2Cl)n[nH]1`, the Potency is 3.98 µM (active).

Take `CC(=O)N/N=C/c1cc(C(C)(C)C)cc(/C=N/NC(C)=O)c1O`: the Potency is 2.82 µM (active).

On to `CSc1cccc(NC(=O)c2ccc(CN3CCc4ccccc4C3)cc2)c1`, for which the Potency is 4.47 µM (active).

For the compound `OC(c1cc(F)cc(Cl)c1)c1ncc(-c2cccc(C(F)(F)F)c2)[nH]1` (stereo unspecified), the Potency is 3.16 µM (active).

On to `O=C(Oc1c(CN2CCOCC2)cc(Cl)c2cccnc12)c1cccs1`, for which the Potency is 11.2 µM (active).

As for `O=C(/C=C/c1ccco1)Oc1cc(Br)cc(/C=N/NC(=O)c2ccccc2O)c1`, the Potency is 0.447 µM (active).

As for `Cc1ccc2c(c1)N(C)/C(=C/c1cccc[n+]1C)S2`, the Potency is 4.47 µM (active).

As for `CC(C)c1ccc(S(=O)(=O)c2cc3cc(Br)ccc3oc2=O)cc1`, the Potency is 25.1 µM (active).

For `Cc1nc(C(F)(F)F)c(C(=O)N/N=C(\N)c2ccccn2)s1`, the Potency is 14.1 µM (active).

As for `Cc1cc(C(=O)CN2C(=O)c3ccccc3S2(=O)=O)c(C)n1CC1CCCO1` (stereo unspecified), the Potency was 0.355 µM (active).

Take `CCC(=O)NC(C)c1cc(Cl)c2cccnc2c1O` (stereo unspecified): the Potency was 1.78 µM (active).

In the case of `Cc1cc(SCC(=O)NN)c2cc(Br)ccc2n1`, the Potency result was “inactive”.

In the case of `CC(=O)c1ccc(NC(=O)COC(=O)c2c3c(nc4ccccc24)/C(=C\c2cccs2)CCC3)cc1`, the Potency was 20 µM (active).

Turning to `Cc1cnc(NC(=O)CN2CCN(c3ccccn3)CC2)s1`, the Potency is 5.62 µM (active).

For `CC(C)(C)c1ccc(NC(=O)N2CCCN(c3c(Cl)cncc3Cl)CC2)cc1`, the Potency result is “inactive”.

On to `O=C(CN1c2cccc3cccc(c23)S1(=O)=O)NCc1ccc(Cl)cc1`, for which the Potency result was “inactive”.

For the compound `O=C(N/N=C(\c1ccccc1)c1ccccn1)c1ccccc1Cl`, the Potency is 3.55 µM (active).

In the case of `CCCC(=O)NC(c1ccc(OC)cc1)c1ccc2cccnc2c1O` (stereo unspecified), the Potency is 2.24 µM (active).

Consider `C=CCn1c(CNc2ccc(C)cc2)nnc1SCC(=O)N/N=C/c1ccc(O)cc1O`, for which the Potency was 10 µM (active).

Take `CN(C(=O)c1cnc(N2CCN(c3ncccn3)CC2)c2ccccc12)c1ccc(Cl)cc1`: the Potency was 28.2 µM (active).

On to `CCOc1ccccc1N1CCN(c2ncnc3scc(-c4ccc(OC)cc4)c23)CC1`, for which the Potency was 28.2 µM (active).

Consider `O=C(Nc1c(Cl)cccc1Cl)Oc1cccc2cccnc12`, for which the Potency was 10 µM (active).
